# Records with an inconclusive call do not appear. A call without a number means that no potency is given here. Calls of active or inactive are those of the source. Calls follow the shape of the dose curve; as a rule, active = well fitted inhibition curve with a large enough effect in the signal ratio in the repeat runs (not every such curve was filed as active); inconclusive = weak or mixed curves, or effect the other way; inactive = no such curve, though single readings can be large or run the other way; the % refers to the signal ratio.
# Molecular target: Peroxisome proliferator-activated receptor delta (Homo sapiens) (UniProt Q03181)
# Sequence (Q03181 whole entry, looked up): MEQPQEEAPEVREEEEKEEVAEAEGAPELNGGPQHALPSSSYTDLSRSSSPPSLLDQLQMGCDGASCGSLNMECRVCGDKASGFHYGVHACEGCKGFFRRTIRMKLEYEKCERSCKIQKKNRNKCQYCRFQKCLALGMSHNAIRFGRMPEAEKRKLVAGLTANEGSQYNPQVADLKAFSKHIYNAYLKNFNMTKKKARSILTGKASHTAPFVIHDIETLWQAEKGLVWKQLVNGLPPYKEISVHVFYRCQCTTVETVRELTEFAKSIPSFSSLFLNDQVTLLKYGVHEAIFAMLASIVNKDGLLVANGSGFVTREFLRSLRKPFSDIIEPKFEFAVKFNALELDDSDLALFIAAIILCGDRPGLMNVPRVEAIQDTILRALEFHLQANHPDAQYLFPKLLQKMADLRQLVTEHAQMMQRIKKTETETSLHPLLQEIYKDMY
# Test: qHTS assay to identify small molecule antagonists of the peroxisome proliferator-activated receptor delta (PPARd) signaling pathway (AID 743215);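 also: cells stimulated with agonist L165041 at 300 nM final during compound exposure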
# Details: HEK293H PPARd-UAS-bla, beta-lactamase FRET ratio, antagonist, 17 h; series mostly up to 62 µM
# How it was run: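 Cells: HEK293H with a UAS-driven beta-lactamase reporter responsive to PPARd. Compounds were co-added with L165041 (300 nM, final) and incubated 17 h at 37 C before a 2 h room-temperature FRET substrate step and fluorescence reading.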
row,SMILES,Potency
1,C=C(C)C(=O)O[C@H]1C[C@@H]2CC[C@@]1(C)C2(C)C,inactive
2,O=S1(=O)CC=CC1,inactive
3,CC(=O)c1ccccc1,inactive
4,O=C(O)CCCCCCCCCCC(=O)O,inactive
5,O=c1[nH]c(=O)n([C@H]2CCCO2)cc1F,inactive
6,O=C=NCCCCCCN=C=O,inactive
7,C[Si](O[Si](C)(C)C)O[Si](C)(C)C,inactive
8,O=C(CC(C(=O)OC1CCCCC1)S(=O)(=O)O)OC1CCCCC1 (configuration not stated),inactive
9,C[C@H]1C[C@H]2[C@@H]3CCC4=CC(=O)C=C[C@]4(C)[C@@]3(F)[C@@H](O)C[C@]2(C)[C@@]1(O)C(=O)CO,inactive
10,c1ccc2c(c1)ccc1ccccc12,inactive
11,CCN(CC)CCCC(C)Nc1ccnc2cc(Cl)ccc12 (configuration not stated),inactive
12,CCCCCC/C(C=O)=C\c1ccccc1,inactive
13,CCCCC(CC)COC(=O)C(C#N)=C(c1ccccc1)c1ccccc1 (configuration not stated),inactive
14,CN(C)CCCN,inactive
15,CCCCN(CCCC)CCCC,inactive
16,O=C(O)c1ccccc1C(c1ccc(O)cc1)c1ccc(O)cc1,inactive
17,CCCCCC1=CCCC1=O,inactive
18,N[C@@H](Cc1cc(I)c(Oc2cc(I)c(O)c(I)c2)c(I)c1)C(=O)O,inactive
19,O=C(O)c1cc(O)c(O)c(O)c1,inactive
20,c1c[nH]cn1,inactive
21,CC(=O)Nc1ccccc1,inactive
22,C#CCN(C)Cc1ccccc1,inactive
23,CCCCCCCCCC,inactive
24,O=C(O)[C@H](O)[C@@H](O)[C@H](O)[C@H](O)CO,inactive
25,O=C(Oc1ccccc1)c1ccccc1,inactive
26,CC(c1cc2ccccc2s1)N(O)C(N)=O (configuration not stated),inactive

# Molecular target: Bile acid receptor (Homo sapiens) (UniProt Q96RI1)
# Sequence (Q96RI1 whole entry, looked up): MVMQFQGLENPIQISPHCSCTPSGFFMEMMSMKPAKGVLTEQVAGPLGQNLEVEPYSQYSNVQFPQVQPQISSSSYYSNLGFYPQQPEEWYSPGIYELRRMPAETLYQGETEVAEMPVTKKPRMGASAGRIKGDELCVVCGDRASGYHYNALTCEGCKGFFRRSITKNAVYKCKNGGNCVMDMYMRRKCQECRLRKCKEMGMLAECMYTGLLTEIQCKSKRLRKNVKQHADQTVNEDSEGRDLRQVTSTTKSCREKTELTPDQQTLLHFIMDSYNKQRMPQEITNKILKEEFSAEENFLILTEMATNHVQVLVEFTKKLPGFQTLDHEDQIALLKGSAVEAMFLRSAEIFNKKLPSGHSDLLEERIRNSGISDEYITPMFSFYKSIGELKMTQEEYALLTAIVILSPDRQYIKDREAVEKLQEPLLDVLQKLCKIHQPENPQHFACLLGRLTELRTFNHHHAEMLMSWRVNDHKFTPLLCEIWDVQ
# Test: qHTS assay to identify small molecule antagonists of the farnesoid-X-receptor (FXR) signaling pathway (AID 743217)
# Details: HEK293T FXR-UAS-bla, beta-lactamase ratio, CDCA-stimulated, 16 h; series mostly up to 62.6 µM
# How it was run: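 Cells carrying a UAS-driven beta-lactamase reporter (GeneBLAzer FXR-UAS-bla HEK 293T) were plated and rested 5 h at 37 °C. Compounds in DMSO were added alongside chenodeoxycholic acid agonist at 50 uM final and left 16 h at 37 °C before FRET substrate readout.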
row,SMILES,outcome
1,Oc1cccc2ccccc12,inactive
2,O=C(O)CCCCCCCCCCC(=O)O,inactive
3,O=C=NCCCCCCN=C=O,inactive
4,OCc1cccnc1,inactive
5,C[Si](O[Si](C)(C)C)O[Si](C)(C)C,inactive
6,CC1CCC2CC1C2(C)C (configuration not stated),inactive
7,O=C(CC(C(=O)OC1CCCCC1)S(=O)(=O)O)OC1CCCCC1 (configuration not stated),inactive
8,c1ccc2c(c1)ccc1ccccc12,inactive
9,CCCCCC/C(C=O)=C\c1ccccc1,inactive
10,CN(C)CCCN,inactive
11,CCCCN(CCCC)CCCC,inactive
12,CCCCCC1=CCCC1=O,inactive
13,O=C(O)c1ccc2c(c1)C(=O)OC2=O,inactive
14,CC(=O)Nc1ccccc1,inactive
15,CCCCCCCCCC,inactive
16,O=C(Oc1ccccc1)c1ccccc1,inactive
